A number with no mark means an inactive call. Inconclusive results are not listed. The source made the active and inactive calls. Unless noted, the call rests on the fitted dose curve; in most records, active means well fitted curve in the direction sought with a large enough effect; inconclusive means small, poorly fitted or top-dose-only effect, or another doubt; inactive means no such curve, though single readings can be large; an effect the other way counts as inactive or inconclusive.

The results in this text go back to PubChem BioAssay (NCATS).

The target in assay [1] is Lysosomal acid glucosylceramidase (Homo sapiens) (UniProt P04062). Description: Glucocerebrosidase-p2 (AID 348; in the data active means potency below about 10 µM; further: potency means the concentration at half of the fitted maximal effect). The note with it: purified GBA, blue fluorogenic substrate, 40 min. In short, it runs like this:
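Normal human glucocerebrosidase (0.2 nM) with blue fluorogenic substrate (80 uM final) in citrate/phosphate pH 5.9 with 10mM sodium taurocholate, 0.01% tween-20; 40 min RT, NaOH/glycine stop; fluorescence Ex 365/Em 440; AC50 from a titration from 0.6 nM upwards.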

The nature of assay [2]: AP1 Signaling Pathway (AID 357; active means well fitted curve in either direction with a large enough effect, not every such curve was filed as active;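 further: ME-180 reporter cells stimulated with EGF at its EC50 level; on the % scale 0 is the no-effect control and ±100 the full control effect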). The note with it: ME-180 AP-1-bla reporter, EGF-induced, beta-lactamase ratio, 5 h; at 7.69 µM (top of the series) unless noted. In short, it runs like this:
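Cells are seeded overnight, exposed to compound titrations and an EC50 level of EGF for 5 hours at 37 °C, then loaded with CCF4 dye for 2.5 hours. Beta-lactamase activity under the AP-1 element is read as a blue/green ratio.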

A short description of assay [3]: NFAT Signaling Pathway (AID 444; active means well fitted curve in either direction with a large enough effect, not every such curve was filed as active;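 further: carbachol stimulus at about its EC50 of 1 µM final; on the % scale 0 is the no-effect control and ±100 the full control effect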). To be noted: Jurkat NFAT-bla M1, carbachol, beta-lactamase ratio, 5 h; at 7.69 µM (top of the series) unless noted. In short, it runs like this:
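Read-out: CCF4 FRET ratio (460 nm/530 nm) after 1 h RT dye loading, used for %activity and AC50 from titration series. Cells: Jurkat NFAT-β-lactamase/M1 line, treated with compound plus 1 uM carbachol for 5 h, 37 °C.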

Assay [4] in a line: Stat Signaling Pathway (AID 446; active means well fitted curve in either direction with a large enough effect, not every such curve was filed as active;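 further: ME-180 cervical cancer cells given 40 pM IL-6 alongside compound; SIE-controlled beta-lactamase reporter measured as 460/530 nm FRET emission ratio; on the % scale 0 is the no-effect control and ±100 the full control effect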). The note with it: ME-180 SIE beta-lactamase reporter, IL-6 stimulated, 5 h; at 7.69 µM (top of the series) unless noted. A digest of the protocol: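 Emission at 460 and 530 nm (excitation 405 nm) reports SIE-controlled beta-lactamase in ME-180 cells. Cells received compound with 40 pM IL-6 for 5 hrs at 37 C; data scaled between 300 pM IL-6 and 125 nM JAK-inhibitor controls.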

The target in assay [5] is Glucocorticoid receptor (Homo sapiens) (UniProt P04150). Description: GR-GFP Redistribution (AID 450;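 active means compounds whose dose series gives a full or clear partial fitted curve of increased nuclear translocation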; further: potency means the concentration at half of the fitted maximal effect). The note with it: U2OS GR-GFP nuclear translocation, laser cytometry, 2 h.
For assay [6] the target is unchanged. Description: GR-EFC Redistribution (AID 451; calls by dose curve; further: potency means the concentration at half of the fitted maximal effect). The note with it: CHO-K1 GR-EFC translocation, beta-gal luminescence, 2 h. In short, it runs like this:
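Translocation of GR-ED fusion to nuclear EA restores b-gal, read by luminescence after 1 h room-temperature detection. Engineered CHO-K1 biosensor cells, 1,000/well, exposed 2 h at 37 C to titrations up to 46 uM final.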

The target in assay [7] is Mitogen-activated protein kinase 10 (Mus musculus) (UniProt Q61831). Description: JNK3 AlphaScreen Assay (AID 530; active means well fitted curve in either direction with a large enough effect, not every such curve was filed as active;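 further: kinase came from lysate of stimulated human HepG2 cells; signal reports phosphorylation of biotinylated GST-cJun 1-79 at Ser73 with 10 µM ATP; on the % scale 0 is the no-effect control and ±100 the full control effect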). To be noted: JNK3 lysate, c-Jun phosphorylation; series mostly up to 57.1 µM. In short, it runs like this:
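qHTS titrations with 15 min compound pre-incubation before adding ATP (10 uM final). Read-out: AlphaScreen of Ser73-phosphorylated biotin-GST-cJun using HepG2 lysate JNK3 activated by IL-1β and TNFα.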
On the technique in general: Bead proximity is the source of the signal in Alpha formats.

Assay [8] has as its target 3',5'-cyclic-AMP phosphodiesterase 4B (Homo sapiens) (UniProt Q07343). Description: qHTS Assay for Inhibitors of PDE-IV (AID 607; active means well fitted activation curve with a large enough effect in the main read-out, with a control signal flat, not every such curve was filed as active; further: % of control where 0% means no effect). The note with it: HEK293 ACTOne CNG channel cells, membrane potential fluorescence; series mostly up to 22.9 µM. In short, it runs like this: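 The readout is membrane depolarisation from a cAMP-sensing CNG channel, detected with a potential dye at ex 535/em 590. Cells were HEK293-derived (endogenous PDE-IV) at 1000 cells/well, titrated up to 22.9 uM final.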
A general note: Quantitative high-throughput screening tests each substance at several concentrations.

Assay [9] concerns the target Dual specificity protein kinase CLK4 (Homo sapiens) (UniProt Q9HAZ1). Nature of the assay: qHTS Assay for Inhibitors of CDC-like Kinase 4 (Kinase-Glo Assay) (AID 1770). Further: nearly all actives have a fitted effect of over 65% in size. Further: potency means the concentration at half of the fitted maximal effect. To be noted: recombinant Clk4, Kinase-Glo ATP depletion luminescence; series mostly up to 66.7 µM. In short, it runs like this: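 Readout: Kinase-Glo luminescence from ATP left after a 4.5 h room-temperature reaction of 25 nM Clk4 with 100 uM RS peptide and 1 uM ATP (final). Buffer: 25 mM Tris pH 7.5, 10 mM MgCl2.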

Assay [10] has the same target. Description: qHTS Assay for Inhibitors of CDC-like Kinase 4 (ADP-Glo Assay) (AID 1771). Further: nearly all actives have a fitted effect of over 70% in size. Further: potency means the concentration at half of the fitted maximal effect. To be noted: recombinant CLK4, ADP-Glo luminescence; series mostly up to 80 µM. A digest of the protocol: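 Compounds are pin-transferred onto substrate mix (100 uM RS peptide, 1 uM ATP), then 25 nM Clk4 is added. After 1 hr at room temperature, ADP-Glo reagent runs 45 min, detection reagent 30 min, then luminescence is read.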

The target is the same in assay [11]. Nature of the assay: qHTS Assay for Inhibitors of CDC-like Kinase 4 (ADP-FP Assay) (AID 1795). Further: nearly all actives have a fitted effect of over 60% in size. Further: potency means the concentration at half of the fitted maximal effect. The note with it: Transcreener ADP fluorescence polarization; series mostly up to 50 µM. A digest of the protocol:
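FP readout: Orange Transcreener ADP2 tracer (4 nM) plus ADP antibody, read after 30 min at room temperature. Kinase step: 6.25 nM Clk4, 100 uM RS peptide, 1 uM ATP, pH 7.5, 1 h.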

In assay [12] the target is Ubiquitin carboxyl-terminal hydrolase 1 (Homo sapiens) (UniProt O94782). Description: Inhibitors of USP1/UAF1: Pilot qHTS (AID 504865).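 Further: rhodamine fluorescence freed from ubiquitin-rhodamine substrate followed over time; top concentration of the series differs between compounds; on the % scale 0 is the no-effect control and ±100 the full control effect; nearly all actives have a fitted effect of over 35% in size.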 The note with it: purified USP1/UAF1, Ub-rhodamine cleavage fluorescence; series mostly up to 54.9 µM. A digest of the protocol:
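1nM USP1/UAF1 + cpd, 15 min RT; start w/ Ub-Rho 150nM final; kinetic FL 480/540 nm, 6 reads q60 s. Buffer 50mM HEPES pH 7.8, 0.5mM EDTA, 1mM TCEP, 0.01% Tween-20, 0.1 mg/ml BSA.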

Assay [13] is described as follows: Primary qHTS for small molecule stabilizers of the endoplasmic reticulum resident proteome: Secreted ER Calcium Modulated Protein (SERCaMP) assay (AID 1508630). Further: on the % scale 0 is the no-effect control and ±100 the full control effect. The note with it: SH-SY5Y GLuc-SERCaMP (Gaussia luciferase released on ER calcium loss) secretion, thapsigargin, luminescence; series mostly up to 38.4 µM. In short, it runs like this: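 The SH-SY5Y reporter protocol was run at 3 concentrations up to 38.3 uM (primary) or 11 concentrations (follow-up): 16 h compound, 100 nM thapsigargin for 4 h, then extracellular luciferase luminescence.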

Assay [14] in a line: qHTS Assay for Identification of Small Molecule Agonists for Hypoxia Response Element Signaling Pathway (AID 914; active means well fitted activation curve with a large enough effect in the signal ratio, with a control signal flat, not every such curve was filed as active; the % refers to the signal ratio; further: potency means the concentration at half of the fitted maximal effect; on activation: % of control where 0% means no effect). The note with it: ME-180 (cervical carcinoma) HRE-bla reporter, beta-lactamase ratio, CoCl2, 17 h; activation: stronger effect = higher value. In short, it runs like this: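 Reporter activity (beta-lactamase, CCF4 460nm/530nm ratio) in HRE-bla ME-180 cells is recorded after 17 h compound exposure with EC50 CoCl2 at 37 degrees Celsius. AC50 values come from titration data.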

Assay [15] concerns the target Cytochrome P450 3A4 (Homo sapiens) (UniProt P08684). Description: qHTS Assay for Activators of Cytochrome P450 3A4 (AID 885). Further: nearly all actives have a fitted effect of over 65% in size. The note with it: recombinant CYP3A4, Luciferin-PPXE luminescence, 60 min; series mostly up to 57.1 µM. A digest of the protocol:
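Activators are scored by enhanced luminescence from CYP3A4 conversion of luciferin-PPXE (25uM, equal to KM) to luciferin, after 60 min at RT with an NADPH-regenerating system.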

Assay [16] shares this target. Description: qHTS Assay for Inhibitors and Substrates of Cytochrome P450 3A4 (AID 884). Further: potency means the concentration at half of the fitted maximal effect; nearly all actives have a fitted effect of over 50% in size. To be noted: recombinant CYP3A4, Luciferin-PPXE luminescence; series mostly up to 57.1 µM. A digest of the protocol:
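Luminescent readout of luciferin produced by CYP3A4 (20 nM) dealkylation of Luciferin-PPXE, 25 uM (its KM). NADPH-driven reaction ran 60 min at RT after 10 min compound preincubation; data scaled to 57 uM ketoconazole as 100% inhibition.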

Sequence of Lysosomal acid glucosylceramidase (Homo sapiens) (P04062 whole entry, looked up): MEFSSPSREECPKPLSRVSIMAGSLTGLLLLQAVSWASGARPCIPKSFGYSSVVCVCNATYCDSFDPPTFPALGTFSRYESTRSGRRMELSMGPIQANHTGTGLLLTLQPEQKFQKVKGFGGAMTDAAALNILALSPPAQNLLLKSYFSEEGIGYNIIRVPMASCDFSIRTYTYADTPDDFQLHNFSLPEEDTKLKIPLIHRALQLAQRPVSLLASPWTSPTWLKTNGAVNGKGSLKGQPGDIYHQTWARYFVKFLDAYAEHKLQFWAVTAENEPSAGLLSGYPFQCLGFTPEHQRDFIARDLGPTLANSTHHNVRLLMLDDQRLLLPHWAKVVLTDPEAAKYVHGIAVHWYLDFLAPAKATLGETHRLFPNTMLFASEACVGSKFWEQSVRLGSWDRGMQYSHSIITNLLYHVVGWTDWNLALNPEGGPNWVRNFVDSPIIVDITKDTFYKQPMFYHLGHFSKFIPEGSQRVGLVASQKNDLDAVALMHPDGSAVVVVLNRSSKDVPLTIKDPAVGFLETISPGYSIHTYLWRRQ
Sequence of Cytochrome P450 3A4 (Homo sapiens) (P08684 whole entry, looked up): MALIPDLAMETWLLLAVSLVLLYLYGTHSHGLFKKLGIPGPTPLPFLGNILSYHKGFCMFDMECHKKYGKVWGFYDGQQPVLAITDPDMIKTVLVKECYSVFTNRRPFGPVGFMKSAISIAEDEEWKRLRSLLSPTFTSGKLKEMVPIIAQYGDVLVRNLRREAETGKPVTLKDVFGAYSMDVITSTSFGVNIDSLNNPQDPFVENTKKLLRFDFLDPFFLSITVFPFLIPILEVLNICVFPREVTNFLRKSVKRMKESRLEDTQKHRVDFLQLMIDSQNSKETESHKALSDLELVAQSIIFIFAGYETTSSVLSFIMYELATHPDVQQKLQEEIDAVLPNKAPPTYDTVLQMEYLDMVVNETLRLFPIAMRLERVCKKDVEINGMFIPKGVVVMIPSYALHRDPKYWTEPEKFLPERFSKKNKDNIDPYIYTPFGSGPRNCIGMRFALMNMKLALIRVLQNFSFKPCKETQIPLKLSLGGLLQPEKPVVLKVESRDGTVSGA
Sequence of Ubiquitin carboxyl-terminal hydrolase 1 (Homo sapiens) (O94782 whole entry, looked up): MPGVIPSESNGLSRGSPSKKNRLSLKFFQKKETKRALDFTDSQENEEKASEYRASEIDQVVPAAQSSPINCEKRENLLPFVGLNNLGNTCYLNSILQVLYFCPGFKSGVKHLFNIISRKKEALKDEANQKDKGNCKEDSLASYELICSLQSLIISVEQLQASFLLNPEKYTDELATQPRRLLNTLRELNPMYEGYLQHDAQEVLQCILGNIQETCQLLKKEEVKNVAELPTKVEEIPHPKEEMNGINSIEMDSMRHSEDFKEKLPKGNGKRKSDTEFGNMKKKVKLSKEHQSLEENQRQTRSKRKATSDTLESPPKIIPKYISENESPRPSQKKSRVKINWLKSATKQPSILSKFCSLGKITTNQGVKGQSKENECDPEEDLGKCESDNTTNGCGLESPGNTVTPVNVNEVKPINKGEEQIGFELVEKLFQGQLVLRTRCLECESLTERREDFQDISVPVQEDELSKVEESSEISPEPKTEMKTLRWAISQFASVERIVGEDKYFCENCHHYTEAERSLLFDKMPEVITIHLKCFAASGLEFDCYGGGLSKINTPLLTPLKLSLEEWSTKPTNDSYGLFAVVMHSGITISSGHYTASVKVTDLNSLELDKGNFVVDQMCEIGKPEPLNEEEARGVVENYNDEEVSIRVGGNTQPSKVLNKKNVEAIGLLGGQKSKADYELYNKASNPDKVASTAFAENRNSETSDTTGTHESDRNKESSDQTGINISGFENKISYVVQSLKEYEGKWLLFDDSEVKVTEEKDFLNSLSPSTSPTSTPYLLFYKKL
Sequence of 3',5'-cyclic-AMP phosphodiesterase 4B (Homo sapiens) (Q07343 whole entry, looked up): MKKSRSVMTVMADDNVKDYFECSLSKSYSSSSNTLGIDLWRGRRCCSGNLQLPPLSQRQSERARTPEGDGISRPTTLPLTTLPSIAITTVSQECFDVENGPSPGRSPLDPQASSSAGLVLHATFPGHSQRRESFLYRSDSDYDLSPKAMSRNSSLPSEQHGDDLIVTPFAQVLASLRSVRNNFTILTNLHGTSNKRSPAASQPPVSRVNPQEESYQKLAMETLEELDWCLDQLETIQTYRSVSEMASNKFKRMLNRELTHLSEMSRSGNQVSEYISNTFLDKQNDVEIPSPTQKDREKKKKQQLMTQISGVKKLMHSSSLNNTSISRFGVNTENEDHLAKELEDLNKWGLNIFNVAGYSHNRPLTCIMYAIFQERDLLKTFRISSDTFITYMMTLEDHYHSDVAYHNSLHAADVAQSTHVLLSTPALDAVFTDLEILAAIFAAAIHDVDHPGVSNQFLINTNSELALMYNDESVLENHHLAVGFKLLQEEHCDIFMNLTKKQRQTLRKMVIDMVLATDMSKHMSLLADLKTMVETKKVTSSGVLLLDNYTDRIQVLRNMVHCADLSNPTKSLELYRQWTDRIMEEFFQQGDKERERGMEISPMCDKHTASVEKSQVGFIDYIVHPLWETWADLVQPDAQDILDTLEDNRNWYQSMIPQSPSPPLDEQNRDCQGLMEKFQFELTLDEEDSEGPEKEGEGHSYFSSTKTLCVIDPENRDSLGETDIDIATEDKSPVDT
Sequence of Dual specificity protein kinase CLK4 (Homo sapiens) (Q9HAZ1 whole entry, looked up): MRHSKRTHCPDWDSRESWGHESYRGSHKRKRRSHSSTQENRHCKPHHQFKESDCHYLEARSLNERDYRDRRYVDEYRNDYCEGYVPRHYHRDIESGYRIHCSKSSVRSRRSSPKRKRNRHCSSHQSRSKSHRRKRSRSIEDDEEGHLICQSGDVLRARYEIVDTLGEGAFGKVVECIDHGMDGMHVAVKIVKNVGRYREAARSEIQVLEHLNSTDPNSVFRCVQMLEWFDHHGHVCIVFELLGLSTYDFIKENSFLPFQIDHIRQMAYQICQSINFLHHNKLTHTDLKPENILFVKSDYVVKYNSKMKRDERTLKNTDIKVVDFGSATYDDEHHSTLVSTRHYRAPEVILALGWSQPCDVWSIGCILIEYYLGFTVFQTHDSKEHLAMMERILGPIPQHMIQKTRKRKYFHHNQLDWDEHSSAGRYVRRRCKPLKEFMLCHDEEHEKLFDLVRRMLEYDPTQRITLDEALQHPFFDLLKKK
Sequence of Glucocorticoid receptor (Homo sapiens) (P04150 whole entry, looked up): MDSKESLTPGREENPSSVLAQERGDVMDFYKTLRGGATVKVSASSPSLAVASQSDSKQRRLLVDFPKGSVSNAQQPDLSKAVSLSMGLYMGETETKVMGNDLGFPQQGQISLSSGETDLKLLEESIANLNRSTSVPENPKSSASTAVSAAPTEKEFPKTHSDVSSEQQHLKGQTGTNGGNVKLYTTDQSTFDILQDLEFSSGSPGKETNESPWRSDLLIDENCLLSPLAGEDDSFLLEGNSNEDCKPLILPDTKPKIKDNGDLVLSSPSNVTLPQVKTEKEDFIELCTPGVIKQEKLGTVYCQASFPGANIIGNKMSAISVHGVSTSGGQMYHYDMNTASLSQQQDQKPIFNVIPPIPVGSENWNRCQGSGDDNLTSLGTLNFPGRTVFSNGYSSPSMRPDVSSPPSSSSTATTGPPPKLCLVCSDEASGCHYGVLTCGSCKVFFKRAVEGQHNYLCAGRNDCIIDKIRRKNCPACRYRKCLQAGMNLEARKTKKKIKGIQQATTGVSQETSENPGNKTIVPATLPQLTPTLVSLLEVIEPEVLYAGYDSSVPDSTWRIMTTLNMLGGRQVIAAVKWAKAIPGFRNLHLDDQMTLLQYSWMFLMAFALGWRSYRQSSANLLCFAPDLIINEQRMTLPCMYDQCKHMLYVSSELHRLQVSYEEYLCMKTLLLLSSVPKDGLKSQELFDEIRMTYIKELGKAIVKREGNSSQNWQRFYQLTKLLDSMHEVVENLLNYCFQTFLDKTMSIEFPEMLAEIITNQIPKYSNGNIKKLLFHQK

In the case of `CNc1ncnc2ccc(-c3ccc4c(c3)OCO4)cc12`, the Potency in assay [1] was more than 11.4 µM; in assay [5] it was more than 46 µM; in assay [6], more than 46 µM; in assay [9], 0.891 µM (active); in assay [10], 0.631 µM (active); in assay [11] it was 0.355 µM (active). Further, the activity change, negative = inhibition was -8.86% in [2] and 15.3% in assay [3]. Moreover, the activity, negative = inhibition in assay [4] was 12.6%. For the same compound, the Potency entry in assay [7], in [8] and in assay [12] was “inactive” throughout. In addition, in assay [13], the outcome was inactive.
As to `CCNc1ncc2nc(-c3cc(F)cc(F)c3)c(=O)n(Cc3ccc(F)cc3)c2n1`, the figures for the Potency in [1], in assay [6] and in assay [14] were more than 11.4 µM, more than 46 µM and 2 µM (active), respectively. Besides, the values for the activity change, negative = inhibition in assay [2] and in [3] were 20.2% and 28.9%, respectively. Further, the Potency result in assay [7], in [8], in assay [9], in [10], in [11] and in assay [12] was “inactive” in each case. Also, the result in assay [13] was inactive.
Consider `COc1cccc(Nc2ncc3nc(-c4ccc(Cl)cc4)c(=O)n(C[C@H]4CCCO4)c3n2)c1`, for which the Potency in assay [1] is more than 11.4 µM; in assay [5], more than 9.22 µM; in assay [6], more than 46 µM. The activity change, negative = inhibition in assay [2] is -20.5%; in [3], 2.35%. The activity, negative = inhibition in assay [4] was 4.74%. Moreover, the Potency result in assay [7], in assay [8], in assay [15], in assay [9], in [10] and in assay [11] was “inactive” in each case. Besides, the outcome in [13] was inactive.
Turning to `O=c1c(-c2cccs2)nc2cnc(Oc3ccccc3)nc2n1Cc1cccs1`, the results for the Potency in assay [1] and in assay [5] were more than 11.4 µM and more than 9.22 µM, respectively. Also, the activity change, negative = inhibition was -14% in [2] and 1.21% in [3]. The activity, negative = inhibition in [4] was 1.3%. For the same compound, the Potency entry in [7], in assay [8], in [15], in [9], in assay [10] and in [11] was “inactive” throughout. Also, the activation in [14] was 9.14%. The outcome in assay [13] was inactive.
In the case of `CCNc1ncc2nc(-c3ccc(F)cc3)c(=O)n(CCc3ccccc3)c2n1`, the Potency was more than 11.4 µM in assay [1], more than 9.22 µM in assay [5], more than 46 µM in assay [6] and 0.398 µM (active) in assay [14]. Besides, the activity change, negative = inhibition in [2] was 12.6%; in [3], -12.8%. Besides, the Potency result in assay [7], in assay [9], in assay [10], in assay [11] and in assay [12] was “inactive” throughout. For the same compound, the result in assay [13] was inactive.
For the compound `Cc1noc(C)c1-c1cncnc1Nc1ccccc1`, the Potency in assay [1] was more than 2.29 µM; in assay [5] it was more than 46 µM; in [6], more than 46 µM; in assay [16] it was 3.16 µM (active). For the same compound, the activity change, negative = inhibition in assay [2] is 13.6%; in assay [3], 11.7%. In addition, in assay [4], the activity, negative = inhibition was 10.3%. Besides, the Potency result in assay [7], in [15], in assay [9], in assay [10], in assay [11] and in assay [12] was “inactive” in each case. The outcome in assay [13] was inactive.
For `COCCn1c(=O)cnc2cnc(N3CCOCC3)nc21`, the Potency was more than 11.4 µM in [1], more than 9.22 µM in assay [5] and more than 46 µM in assay [6]. The activity change, negative = inhibition in assay [2] was 8.71%; in assay [3], -0.664%. For the same compound, in [4], the activity, negative = inhibition was -12.6%. For the same compound, the Potency entry in assay [7], in assay [8], in assay [9], in assay [10], in [11] and in assay [12] was “inactive” throughout. The activation in assay [14] is -5.07%. Further, the outcome in [13] was inactive.
